# Test results: article PMC8384837, “Expanding the binding specificity for RNA recognition by a PUF domain”
# Substitutions are numbered along the chain they refer to.
# Legend:
# Test in all cases: yeast three-hybrid, YBZ-1, SC-Leu-His + 0.5 mM 3-AT, 4 days
# Conditions in all cases: tags: N-Gal4 AD-HA kept; label: inside an RPR1-promoter hybrid RNA with tandem MS2 sites; ssRNA
# [1] = target: T1, PUM1 PUF domain R6-CYV (Homo sapiens, UniProt Q14671 828-1176, N1043C;Q1047V)
# T1 sequence: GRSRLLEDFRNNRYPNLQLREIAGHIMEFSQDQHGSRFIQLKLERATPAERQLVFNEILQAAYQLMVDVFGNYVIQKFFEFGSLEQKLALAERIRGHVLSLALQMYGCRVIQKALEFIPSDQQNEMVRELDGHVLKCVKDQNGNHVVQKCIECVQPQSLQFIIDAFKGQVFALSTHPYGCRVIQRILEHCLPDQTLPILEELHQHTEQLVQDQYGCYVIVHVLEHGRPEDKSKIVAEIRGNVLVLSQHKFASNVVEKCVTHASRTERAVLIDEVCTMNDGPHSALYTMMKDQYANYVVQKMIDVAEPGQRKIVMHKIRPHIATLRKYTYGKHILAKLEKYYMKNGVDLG
# Outline: (§1)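 Pumilio-1 PUF domain libraries, randomized (NNK) at the three base-contacting residues of each repeat, were co-expressed with matching RNA elements from a centromeric plasmid in strain YBZ-1 (LexA–MS2 coat fusion, HIS3 reporter). Transformants were plated on SC-Leu (input) and SC-Leu-His + 0.5 mM 3-AT (selection) for four days, and repeat regions were PCR-amplified and Illumina-sequenced. The interaction score is the log2 change in variant frequency from input to selection, with pseudocount 1 where absent.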
# [2] = target: PUM1 PUF domain R4-SNL (Homo sapiens, UniProt Q14671 828-1176, N971S;H972N;Q975L)
# Outline: as §1
# [3] = target: PUM1 PUF domain R3-VYF (Homo sapiens, UniProt Q14671 828-1176, C935V;R936Y;Q939F)
# Outline: as §1
# [4] = target: T2, PUM1 PUF domain R6-GHS (Homo sapiens, UniProt Q14671 828-1176, N1043G;Y1044H;Q1047S)
# T2 sequence: T1 sequence with C216G, Y217H, V220S
# Outline: as §1
# [5] = target: PUM1 PUF domain R3-ARA (Homo sapiens, UniProt Q14671 828-1176, C935A;Q939A)
# Outline: as §1
# [6] = target: PUM1 PUF domain R1-QVK (Homo sapiens, UniProt Q14671 828-1176, S863Q;R864V;Q867K)
# Outline: as §1
sequence,measurement,setting,value
GGCUAGAACUAGUGGAUCCCCCGGCGCCCGGCGGCUCGAGCCCGGGUAAGUGUAAAUAGUCUGCAUGCCGCCGGGCGCCAUGCCUGCAGGUCGACUCUAGAAAACAUG,binding signal,[1],0.52 log2 enrichment (interaction score)
same,binding signal,[2],2.52 log2 enrichment (interaction score)
same,binding signal,[3],5.15 log2 enrichment (interaction score)
same,binding signal,[4],0.45 log2 enrichment (interaction score)
same,binding signal,[5],3.97 log2 enrichment (interaction score)
GGCUAGAACUAGUGGAUCCCCCGGCGCCCGGCGGCUCGAGCCCGGGUAAGUGUAAAUCGUCUGCAUGCCGCCGGGCGCCAUGCCUGCAGGUCGACUCUAGAAAACAUG,binding signal,[6],2.91 log2 enrichment (interaction score)
GGCUAGAACUAGUGGAUCCCCCGGCGCCCGGCGGCUCGAGCCCGGGUAAGUGUAAGUAGUCUGCAUGCCGCCGGGCGCCAUGCCUGCAGGUCGACUCUAGAAAACAUG,binding signal,[5],1.03 log2 enrichment (interaction score)
